# Source: PubChem BioAssay (NCATS)
# Inconclusive results are not listed. The source made the active and inactive calls. Calls follow the shape of the dose curve; as a rule, active = well fitted cell-killing curve with a large enough effect; inconclusive = small, poorly fitted or top-dose-only effect; inactive = flat fitted curve, though single readings scatter.
# Test: Cellular viability qHTS for adrenocortical cancer (ACC) cell line NCI-H295R (AID 1963990); also: nearly all actives have a fitted effect of over 60% in size;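 as to activity change, negative = viability loss: 0% = DMSO only wells and -100% = full killing with cytotoxic reference compound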
# Conditions: CellTiter-Glo ATP luminescence, 48 h; series mostly up to 46.1 µM; activity change, negative = viability loss: at the top concentration
# How it was run: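 Compound titrations (up to 46 uM final) are applied to NCI-H295R cultures for 48 h at 37C. Viable cell number is estimated by CellTiter-Glo signal, normalised to DMSO and doxorubicin controls.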
# Potency is read from the fitted curve at half-maximal effect.
SMILES,"activity change, negative = viability loss",Potency
CC(C)(O)c1ccccc1CC[C@@H](SCC1(CC(=O)O)CC1)c1cccc(/C=C/c2ccc3ccc(Cl)cc3n2)c1,-1.13% (inactive),–
Oc1cccc2[nH]ccc12,-2.31% (inactive),–
C[C@@H](O)[C@@H](C)Oc1nc(Nc2ccc(S(=N)(=O)C3CC3)cc2)ncc1C(F)(F)F (stereo not given in full),-6.05% (inactive),–
FC(F)(F)c1ccc(Nc2nc(-c3c(C(F)(F)F)nc4ccccn34)cs2)cc1,–,316 nM (active)
O=C(O)C1(C(=O)O)CCC1.[NH2-].[NH2-].[Pt+2],-18.6% (inactive),–
COc1ccccc1N1CCN(CCCCNC(=O)c2ccc(-c3ccc(C(C)=O)cc3)cc2)CC1,-3.33% (inactive),–
CCc1c(-c2ccccc2C)nc2c(C#N)c[nH]n2c1=O,-32.4% (inactive),–
FC(F)(F)c1ccccc1-n1ccnc1,-1.45% (inactive),–
Nc1ccc(C(=O)OCC(O)CO)cc1 (stereo not given),-2.29% (inactive),–
c1ccc2c(c1)CCc1ccccc1N2,-22.7% (inactive),–
C[C@]12CC[C@@H]3c4ccc(O)cc4CC[C@H]3[C@@H]1CC[C@@H]2OC(=O)CCC1CCCC1,0.642% (inactive),–
CC(N=C(NC#N)Nc1ccncc1)C(C)(C)C (stereo not given),-4% (inactive),–
O=C(C[C@@H]1C/C=C\CCC(=O)O[C@H](c2ccccc2)CNC1=O)NCc1ccc(Cl)cc1,-0.256% (inactive),–
CC[C@]12C=CCN3CC[C@@]4(c5cc([C@@]6(C(=O)OC)CC7C[C@@H](C(C)(F)F)CN(Cc8c6[nH]c6ccccc86)C7)c(OC)cc5N(C)[C@H]4[C@@](O)(C(=O)OC)[C@@H]1OC(C)=O)[C@@H]32 (stereo not given in full),–,708 nM (active)
COC(=O)/C=C/C(=O)N(O)CCCCNCc1ccc(COC(=O)Nc2cccc3ccccc23)cc1,-2.99% (inactive),–
